The panel holds about 83,000 compounds, 20% with a hit somewhere; the sample as a whole holds those more often.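 Method: cells in 96-well plates; compound added at one concentration; 48 h incubation; percent growth measured; values under 10 scored active.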 Activity calls are given as the source filed them.
Legend:
Test in all cases: NCI-60 one-dose screen, 48 h (100 = growth as untreated, 0 = no growth, -100 = all killed)
Settings in all cases: 10 µM unless noted
DU-145 prostate = system: DU-145 prostate
K-562 leukemia = system: K-562 leukemia
MALME-3M melanoma = system: MALME-3M melanoma
MDA-MB-231 breast = system: MDA-MB-231 breast
RXF 393 renal = system: RXF 393 renal
SF-268 CNS = system: SF-268 CNS
SF-295 CNS = system: SF-295 CNS
SF-539 CNS = system: SF-539 CNS
UACC-257 melanoma = system: UACC-257 melanoma
M14 melanoma = system: M14 melanoma
HCT-15 colon = system: HCT-15 colon
HT29 colon = system: HT29 colon
SNB-75 CNS = system: SNB-75 CNS
SNB-19 CNS = system: SNB-19 CNS
U251 CNS = system: U251 CNS
PC-3 prostate = system: PC-3 prostate
SK-MEL-5 melanoma = system: SK-MEL-5 melanoma
UACC-62 melanoma = system: UACC-62 melanoma
LOX IMVI melanoma = system: LOX IMVI melanoma
SK-MEL-28 melanoma = system: SK-MEL-28 melanoma

Measured: growth

COc1ccc(N)c(S)c1
inactive: DU-145 prostate 102% | K-562 leukemia 97.4% | MALME-3M melanoma 101% | MDA-MB-231 breast 86.7% | RXF 393 renal 111% | SF-268 CNS 105% | SF-295 CNS 100% | SF-539 CNS 101% | UACC-257 melanoma 80.5% | M14 melanoma 101% | HCT-15 colon 97% | HT29 colon 100% | SNB-75 CNS 84.6% | SNB-19 CNS 100% | U251 CNS 93.8% | PC-3 prostate 73.4% | SK-MEL-5 melanoma 91.5% | UACC-62 melanoma 93.5% | LOX IMVI melanoma 92.3% | SK-MEL-28 melanoma 113%

O=C1COc2ccccc2C(=O)N1CCCCNc1ccccc1
inactive: DU-145 prostate 96.3% | K-562 leukemia 68.5% | MALME-3M melanoma 102% | MDA-MB-231 breast 88.8% | RXF 393 renal 123% | SF-268 CNS 73.2% | SF-295 CNS 96.3% | SF-539 CNS 63.2% | UACC-257 melanoma 105% | M14 melanoma 99.1% | HCT-15 colon 90.6% | HT29 colon 81.8% | SNB-75 CNS 106% | SNB-19 CNS 94.1% | U251 CNS 85.7% | PC-3 prostate 47.2% | SK-MEL-5 melanoma 99.3% | UACC-62 melanoma 95% | LOX IMVI melanoma 101% | SK-MEL-28 melanoma 103%

CN(C)c1ccc(/C=N/N=C(N)N)cc1
inactive: DU-145 prostate 92.6% | K-562 leukemia 40% | MALME-3M melanoma 77% | MDA-MB-231 breast 75.8% | RXF 393 renal 75.1% | SF-268 CNS 87% | SF-295 CNS 61.4% | SF-539 CNS 90.9% | UACC-257 melanoma 72.4% | M14 melanoma 51.2% | HCT-15 colon 49% | HT29 colon 26.4% | SNB-75 CNS 66.5% | SNB-19 CNS 74.2% | U251 CNS 60.2% | PC-3 prostate 83.8% | SK-MEL-5 melanoma 47.3% | UACC-62 melanoma 72.7% | LOX IMVI melanoma 70.5% | SK-MEL-28 melanoma 81.7%

COC(=O)Nc1nc2ccc(Sc3ccccc3)cc2[nH]1
inactive: DU-145 prostate 17.5% | MALME-3M melanoma 41.9% | MDA-MB-231 breast 45.6% | RXF 393 renal 15% | SF-268 CNS 37.8% | UACC-257 melanoma 52.1% | HCT-15 colon 13.8% | SNB-75 CNS 21.7% | SNB-19 CNS 31.3% | U251 CNS 17% | PC-3 prostate 26.6% | UACC-62 melanoma 35.9% | LOX IMVI melanoma 19.3% | SK-MEL-28 melanoma 48.9%
active: K-562 leukemia 5.33% | SF-295 CNS -16.1% | SF-539 CNS 0.846% | M14 melanoma 8.93% | HT29 colon 4.14% | SK-MEL-5 melanoma 8.9%

COc1ccc(-c2[nH]c3ccccc3c2/C=C(\C#N)S(=O)(=O)c2ccccc2)cc1
active: RXF 393 renal -12.2% | SF-295 CNS -11.5% | SF-539 CNS -30.7%
inactive: DU-145 prostate 12.3% | K-562 leukemia 33.8% | MALME-3M melanoma 73.6% | MDA-MB-231 breast 31.5% | SF-268 CNS 45.1% | UACC-257 melanoma 73.2% | M14 melanoma 20.2% | HCT-15 colon 24.6% | HT29 colon 12.6% | SNB-75 CNS 33.1% | SNB-19 CNS 30.3% | U251 CNS 24.2% | PC-3 prostate 30.9% | SK-MEL-5 melanoma 12.5% | UACC-62 melanoma 22.6% | LOX IMVI melanoma 28.5% | SK-MEL-28 melanoma 54.2%

COc1cc(Nc2ncccc2C(=O)Nc2nc3ccc(F)cc3s2)cc(OC)c1OC
inactive: DU-145 prostate 90.4% | K-562 leukemia 97% | MALME-3M melanoma 78.8% | MDA-MB-231 breast 71.4% | RXF 393 renal 139% | SF-268 CNS 90% | SF-295 CNS 15.6% | SF-539 CNS 92.9% | UACC-257 melanoma 86.4% | M14 melanoma 19.1% | HCT-15 colon 76.2% | HT29 colon 79.1% | SNB-75 CNS 73.5% | SNB-19 CNS 89% | U251 CNS 58.5% | PC-3 prostate 39.2% | SK-MEL-5 melanoma 63.9% | UACC-62 melanoma 24.4% | LOX IMVI melanoma 57.3% | SK-MEL-28 melanoma 84%

O=S(c1ccccc1)c1ccc2nnnn2n1 (stereo not given)
inactive: DU-145 prostate 105% | MALME-3M melanoma 103% | MDA-MB-231 breast 104% | RXF 393 renal 117% | SF-268 CNS 97.1% | SF-295 CNS 102% | SF-539 CNS 102% | UACC-257 melanoma 99.6% | M14 melanoma 99% | HCT-15 colon 79.8% | HT29 colon 92% | SNB-75 CNS 107% | SNB-19 CNS 107% | U251 CNS 103% | PC-3 prostate 96.6% | SK-MEL-5 melanoma 99.8% | UACC-62 melanoma 98.6% | LOX IMVI melanoma 89.7% | SK-MEL-28 melanoma 105%
active: K-562 leukemia -9.22%

NC(N)=N/N=C/c1ccc([N+](=O)[O-])cc1
inactive: DU-145 prostate 125% | K-562 leukemia 117% | MALME-3M melanoma 103% | MDA-MB-231 breast 101% | RXF 393 renal 102% | SF-268 CNS 103% | SF-295 CNS 91.3% | SF-539 CNS 105% | UACC-257 melanoma 102% | M14 melanoma 105% | HCT-15 colon 105% | HT29 colon 105% | SNB-75 CNS 83.4% | SNB-19 CNS 109% | U251 CNS 105% | PC-3 prostate 94.5% | SK-MEL-5 melanoma 100% | UACC-62 melanoma 91.6% | LOX IMVI melanoma 96% | SK-MEL-28 melanoma 109%

CC(=O)Nc1ccc([I+]c2ccc([N+](=O)[O-])cc2)cc1
inactive: DU-145 prostate 107% | K-562 leukemia 69.3% | MALME-3M melanoma 43.6% | MDA-MB-231 breast 113% | RXF 393 renal 129% | SF-268 CNS 99.4% | SF-295 CNS 118% | SF-539 CNS 101% | UACC-257 melanoma 90.4% | M14 melanoma 83% | HCT-15 colon 100% | HT29 colon 81.3% | SNB-75 CNS 90.5% | SNB-19 CNS 109% | U251 CNS 81.1% | PC-3 prostate 82.3% | SK-MEL-5 melanoma 80.6% | UACC-62 melanoma 81.1% | LOX IMVI melanoma 90.5% | SK-MEL-28 melanoma 106%

Cn1cnc([N+](=O)[O-])c1N1c2ccncc2Sc2ccncc21
inactive: DU-145 prostate 108% | K-562 leukemia 83.2% | MALME-3M melanoma 84% | MDA-MB-231 breast 85.1% | RXF 393 renal 100% | SF-268 CNS 101% | SF-295 CNS 86.7% | SF-539 CNS 96.3% | UACC-257 melanoma 101% | M14 melanoma 101% | HCT-15 colon 99% | HT29 colon 137% | SNB-75 CNS 233% | SNB-19 CNS 94.7% | U251 CNS 88.7% | PC-3 prostate 93.3% | SK-MEL-5 melanoma 91.7% | UACC-62 melanoma 81% | LOX IMVI melanoma 78.5% | SK-MEL-28 melanoma 149%

O=C(Nc1cccc(-n2ccc3c(NC(=O)c4ccccc4)nccc32)c1)c1cc(N2CCOCC2)cc(C(F)(F)F)c1
inactive: MALME-3M melanoma 32% | UACC-257 melanoma 32% | SNB-75 CNS 39.2% | SNB-19 CNS 26.3% | PC-3 prostate 27.9% | UACC-62 melanoma 17.5% | SK-MEL-28 melanoma 38%
active: DU-145 prostate -20.2% | K-562 leukemia 4.28% | MDA-MB-231 breast -16.6% | RXF 393 renal -67.3% | SF-268 CNS 8.26% | SF-295 CNS -24.4% | SF-539 CNS -23.2% | M14 melanoma 9.34% | HCT-15 colon 3.17% | HT29 colon -22.6% | U251 CNS 4.89% | SK-MEL-5 melanoma -74.7% | LOX IMVI melanoma 9.47%

CC(C(C(=O)N1CCCCC1)N1CCCCC1)N1CCCCC1 (stereo not given)
inactive: DU-145 prostate 122% | K-562 leukemia 94.7% | MALME-3M melanoma 118% | MDA-MB-231 breast 112% | RXF 393 renal 112% | SF-268 CNS 115% | SF-295 CNS 117% | SF-539 CNS 116% | UACC-257 melanoma 101% | M14 melanoma 103% | HCT-15 colon 107% | HT29 colon 105% | SNB-75 CNS 100% | SNB-19 CNS 103% | U251 CNS 97.9% | PC-3 prostate 107% | SK-MEL-5 melanoma 112% | UACC-62 melanoma 102% | LOX IMVI melanoma 107% | SK-MEL-28 melanoma 107%

c1ccc2c(c1)Oc1cccnc1-n1nccc1-2
inactive: DU-145 prostate 110% | K-562 leukemia 104% | MALME-3M melanoma 103% | MDA-MB-231 breast 93.5% | RXF 393 renal 107% | SF-268 CNS 102% | SF-295 CNS 108% | SF-539 CNS 106% | UACC-257 melanoma 102% | M14 melanoma 101% | HCT-15 colon 108% | HT29 colon 99.7% | SNB-75 CNS 88.8% | SNB-19 CNS 103% | U251 CNS 100% | PC-3 prostate 89.7% | SK-MEL-5 melanoma 95.7% | UACC-62 melanoma 84.7% | LOX IMVI melanoma 96.3% | SK-MEL-28 melanoma 102%

CCOC(=O)n1cnc2c(Cl)ncnc21
inactive: DU-145 prostate 106% | K-562 leukemia 106% | MALME-3M melanoma 113% | MDA-MB-231 breast 101% | RXF 393 renal 104% | SF-268 CNS 111% | SF-295 CNS 101% | SF-539 CNS 93.6% | UACC-257 melanoma 86.4% | M14 melanoma 101% | HCT-15 colon 112% | HT29 colon 106% | SNB-75 CNS 93.9% | SNB-19 CNS 86.4% | U251 CNS 101% | PC-3 prostate 113% | SK-MEL-5 melanoma 95.8% | UACC-62 melanoma 104% | LOX IMVI melanoma 88.6% | SK-MEL-28 melanoma 121%

COc1cc(C(=O)NNC(=O)c2ccccc2C(=O)O)cc(OC)c1OC
active: RXF 393 renal -3.15%
inactive: DU-145 prostate 56.8% | K-562 leukemia 43.1% | MALME-3M melanoma 62% | MDA-MB-231 breast 45.2% | SF-268 CNS 53.8% | SF-295 CNS 46.8% | SF-539 CNS 30.1% | UACC-257 melanoma 69.9% | M14 melanoma 51.4% | HCT-15 colon 31.8% | HT29 colon 20.8% | SNB-75 CNS 86.3% | SNB-19 CNS 49.6% | U251 CNS 39.7% | PC-3 prostate 54.7% | SK-MEL-5 melanoma 38.2% | UACC-62 melanoma 39.8% | LOX IMVI melanoma 16.9% | SK-MEL-28 melanoma 75.6%

COc1ccc(-c2nn(-c3ccc(NC(=O)Nc4cc(C(F)(F)F)cc(C(F)(F)F)c4)cc3)cc2-c2ccncc2)cc1Cl
inactive: DU-145 prostate 30.4% | K-562 leukemia 17.2% | MALME-3M melanoma 11.4% | SF-268 CNS 21.8% | SF-539 CNS 24.6% | UACC-257 melanoma 13.6% | M14 melanoma 20.6% | HT29 colon 11.7% | SNB-75 CNS 34.4% | SNB-19 CNS 31.5% | U251 CNS 11.8% | UACC-62 melanoma 15.6% | LOX IMVI melanoma 15% | SK-MEL-28 melanoma 30.1%
active: MDA-MB-231 breast 8.03% | RXF 393 renal -26.2% | SF-295 CNS 4% | HCT-15 colon 9.81% | PC-3 prostate 3.33% | SK-MEL-5 melanoma 9.61%

— PubChem BioAssay (NCI)
